High-throughput results deposited in PubChem by University of Kansas High Throughput Screening Laboratory.
Shown are actives, neighbours in structure and some others; about 3.5% of the full set was active somewhere.
Pf apPOL inh: Pf-apPOL DNA polymerase inhibition | Recombinant Pf-apPOL, molecular beacon fluorescence, 1.5 h | inhibition, % at 10 µM | hit rate 0.25% among 210,000
mHTT-CaM PPI inh: inhibitors of human mutant huntingtin-calmodulin interaction; P42858; AlphaScreen His-mHTT/GST-CaM binding, luminescence; inhibition, % at 15 µM; hit rate 3.6% among 190,000; AID 1671202;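 also: 0% = both proteins with DMSO and 100% = one protein alone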
* = called active by the depositor; . = no result shown. Rule as the data show it: active = inhibition above about 50%; inactive = the rest.

SMILES	Pf apPOL inh	mHTT-CaM PPI inh
Cc1cc(C)c(OCC(O)Cn2cnc3cc(C)c(C)cc32)c(C)c1 (stereo unspecified)	1.7	85.1*
O=C(c1cccs1)N1CCN(CCNS(=O)(=O)C2CC2)CC1	-2.7	-10.2
CCCN1C(=O)COc2ccc(-c3noc(C=Cc4ccccc4)n3)cc21	-1.3	0.1
O=C(NCCCS(=O)(=O)N1CCN(c2ccccn2)CC1)c1ccc2c(c1)OCO2	-1.8	-19.6
Cc1ccc(O)c(-c2cc(-c3ccccc3)n[nH]2)c1	-2.7	74.3*
Cc1nc2c(CN(C)C)c(O)ccc2[nH]1	6.8	-1.5
N#CCC(=O)c1ccc([N+](=O)[O-])cc1	5.5	98.5*
Cc1cccc(CNC(=O)C2CCCN(c3cnn(Cc4ccccc4)c(=O)c3)C2)c1 (stereo unspecified)	-8.0	29.8
Cc1ccc(C(=O)N2CCC(CCNS(=O)(=O)c3ccc(F)cc3)CC2)cc1	-1.6	53.2*
COc1ccc(C)cc1NC(=O)Cn1ccc2c(=O)[nH]ccc21	72.9*	38.8
COc1cc(-c2cc(OC)c3c(C)oc(C)c3c(=O)c2)ccc1O	-3.1	35.0
Cc1cccc2c1[nH]c1nc(NN)nnc12	-0.6	66.5*
Oc1nc(Nc2ccccc2)sc1C=C1C=Nc2ccccc21	0.2	69.0*
COc1ccc(CN2CCN(C(=O)CCSCc3ccccc3F)CC2)c(OC)c1OC	-19.3	16.0
COc1cccc(C2C3=C(CC(C)(C)CC3=O)NC3=C2C(=O)c2ccccc23)c1 (stereo unspecified)	0.9	58.0*
O=S(=O)(c1ccccc1)N1N=C(c2cccs2)CC1c1ccc(Br)cc1 (stereo unspecified)	-54.4	-4.0
COc1cc(-c2nc3n(n2)C(c2ccccc2)C2=C(CCCC2=O)N3)cc(OC)c1OC (stereo unspecified)	-2.6	52.4*
CCNC(=O)c1nc(N2CCCC2)c2c(C)scc2n1	-3.5	25.5
NS(=O)(=O)c1ccc(NC(=O)CN2CCN(C3c4ccccc4-c4ccccc43)CC2)cc1	-8.6	36.0
COc1ccc(N2CCN(CC(O)COc3c(OC)cccc3OC)CC2)cc1 (stereo unspecified)	-6.2	7.0
Cc1cc(C)cc(N=C2NC(=O)/C(=C/c3ccc(N(C)C)cc3)S2)c1	2.1	43.0
OCc1cn(-c2ccccc2)nc1-c1cccnc1	-0.8	-2.8
CCNC(=O)C1CCN(c2nccc3sccc23)CC1	-2.8	-5.7
O=C(Cc1ccccc1)N1CCC(c2nc(-c3cnccn3)n[nH]2)CC1	-5.7	7.1
O=C1Nc2ccccc2/C1=C\c1c(Cl)cccc1Cl	1.5	49.0
SMILES	Pf apPOL inh	mHTT-CaM PPI inh
COc1cc(OC)cc(-c2nc3n(n2)C(c2ccc(F)cc2)C2=C(CCCC2=O)N3)c1 (stereo unspecified)	1.7	56.8*
COc1cc(CN2CCc3c([nH]c4ccccc34)C2)c([N+](=O)[O-])cc1OC	-2.8	66.0*
O=c1/c(=C/c2ccccc2)sc2n1CN(c1cccc(Br)c1)CN=2	-4.3	-13.0
O=C(Oc1ccc2c(c1)OC(=Cc1ccco1)C2=O)c1ccco1	4.8	23.7
COc1cccc(Nc2ncc3c(n2)CCN(Cc2ccc(N(C)C)cc2)C3)c1	-4.0	73.0*
O=C(COc1ccccc1)Nc1nnc(CSc2ccccc2)o1	-10.9	0.3
CCOc1ccc(CN2CCc3nc(N4CCCC4)ncc3C2)cc1OCC	3.3	0.1
CN(C)c1ccc(/C=C2\C(=O)N(c3ccccc3)N=C2c2ccccc2)cc1	-3.6	56.0*
O=C(NCCc1ccccc1)[C@@H]1CC=C[C@@H]2CCN(Cc3ccc(Cl)c(Cl)c3)C(=O)[C@@H]21	-9.1	99.5*
Cc1cccc2oc(-c3cc(N=Cc4ccc([N+](=O)[O-])cc4)ccc3O)nc12	59.0*	12.0
CN1C(=O)C2C=CC1C1C(=O)N(c3ccc(Br)cc3)C(=O)C21 (stereo unspecified)	-1.8	-7.0
Cc1ccccc1N=C1SC(CC(=O)Nc2ccccc2C)C(=O)N1C (stereo unspecified)	-3.4	1.0
CCN(Cc1ccccc1)c1cc2c(c3c1ccn3C)C1CCC2O1 (stereo unspecified)	0.3	12.1
Cc1ccc(C)c(N2CCN(C(=O)C3CCC3)CC2)c1	-3.8	0.0
CNC(=O)CN1C(=O)/C(=C/c2ccc(C(F)(F)F)cc2)Sc2ccccc21	-34.9	19.0
O=C1C2CCCN2C(c2ccc(C(F)(F)F)cc2)N1c1ccc(Cl)cc1 (stereo unspecified)	-3.8	11.2
CCc1ccc(C(=O)N2CC3CN(S(=O)(=O)c4cccc(C)c4)CC(C2)O3)cc1	-1.3	65.3*
COc1ccc2[nH]cc(CCN3CC(C(=O)Nc4nc5ccc(C)cc5s4)CC3=O)c2c1 (stereo unspecified)	-2.0	55.6*
CCCc1noc(-c2cccnc2N2CCCN(Cc3ccccc3C)CC2)n1	20.8	-85.6
COc1ccccc1-n1c(SCc2cccc(F)c2)nc2c(c1=O)SCC2	8.6	44.0
CC(=O)N1CCc2[nH]c3ccc(C(=O)NCCc4nc5ccccc5n4C)cc3c2C1	-1.9	14.2
Cc1cc(C(=O)Nc2nnc(-c3csc(C)n3)o2)c(C)o1	8.8	77.6*
CCCn1c2ccccc2c2nnc(SC(C)C)nc21	0.8	-12.0
Cc1nc2ncccn2c1-c1csc(Nc2ccccc2)n1	-0.6	97.0*
N#Cc1c(N)nc2sc(C(=O)c3ccc(Cl)cc3)c(N)c2c1-c1ccc(O)cc1	8.5	83.0*
SMILES	Pf apPOL inh	mHTT-CaM PPI inh
Cn1nccc1NC(=O)C(C#N)=Cc1ccc(Cl)cc1	-10.1	.
Cc1ccc(-c2cc(O)cc3sc(=O)oc23)cc1	-4.3	75.0*
Oc1ccccc1C=NNc1nc2c(Cl)cc(Cl)cc2s1	0.5	.
CN(C)c1ccc(/C=C/c2cc[n+](C)c3ccccc23)cc1	3.3	80.0*
COc1cccc(C(=O)N2CCN=C2SC)c1OC	-2.7	5.0
CN(C)CCNC(=O)C1CCN(Cc2cc3ccccc3n2Cc2ccccc2)CC1	4.7	100.2*
CCOc1ccc(N=C2C(=O)N(CN3CCCC(C)C3)c3ccccc32)cc1 (stereo unspecified)	-1.1	10.0
CC(C)(C)c1csc(CN2CCN(CC(=O)NC3CCCCC3)CC2)n1	-1.4	100.0*
COc1ccccc1C(=O)N1CCC(Oc2cc(N(C)C)ncn2)C1 (stereo unspecified)	-1.3	3.4
C=CCSc1nc2ccccc2n1C(=O)/C=C/c1ccc2c(c1)OCO2	1.5	20.0
CC(=O)Nc1ccc(S(=O)(=O)Nc2ccc(C)cc2C)cc1	-8.4	3.2
Cc1ccc(C(=O)N2CCC(CCNS(=O)(=O)c3c(C)cc(C)cc3C)CC2)cc1	2.2	44.8
NS(=O)(=O)c1ccc(NC(NC(=O)c2ccc([N+](=O)[O-])cc2)C(Cl)(Cl)Cl)cc1 (stereo unspecified)	-10.1	15.0
O=S(=O)(Nc1nc2n(n1)C(c1ccccc1)C=C(c1ccc(Cl)cc1)N2)c1ccccc1 (stereo unspecified)	-3.0	5.0
